Measurements from PubChem BioAssay (NCATS).
Results filed as inconclusive are left out. A number with no mark means an inactive call. Activity calls are given as the source filed them. The call rests on the fitted dose curve; in most records, active means well fitted curve in the direction sought with a large enough effect; inconclusive means small, poorly fitted or top-dose-only effect, or another doubt; inactive means no such curve, though single readings can be large; an effect the other way counts as inactive or inconclusive. Numbered stars: 1 amine (or outer) side, 2 acyl side, 3 side chain; on linkers, the order of the positions; unused ones are H or OH. Bridge positions count the residues as written; N and C are the ends. Square brackets hold non-standard residues; d marks the D form. Peptide text beside a SMILES is read from it. I, II: the chains in the order shown. Actinocin(9to1) = Cc1c2oc3c(C)ccc(C(=O)[*:1])c3nc-2c(C(=O)[*:2])c(N)c1=O; NMeV = CN[C@H](C(=O)O)C(C)C; Sar = CNCC(=O)O

Molecular target: Calcium and integrin-binding protein 1 (Homo sapiens) (UniProt Q99828)
Test: Primary qHTS for Identification of Calcium Integrin Binding Protein 1 (CIB1) Competitor (AID 1508620);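 further: GST tagged CIB1 binding a fluorescein labelled alphaIIb integrin peptide tracer; top concentration of the series differs between compounds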
Settings: CIB1-GST / FITC-alphaIIb peptide fluorescence polarization; series mostly up to 114 µM; activity change, negative = inhibition: at the top concentration
Summary of the method: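 Fluorescence polarization competition: CIB1-GST (1 uM final) preincubated with compound 15 min at room temperature, then FITC-labeled alphaIIb peptide (100 nM final) added for another 15 min. Polarization read at Ex 480/Em 540.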
On the % scale 0 is the no-effect control and ±100 the full control effect.

Calcium and integrin-binding protein 1 (Homo sapiens), sequence (Q99828 whole entry, looked up): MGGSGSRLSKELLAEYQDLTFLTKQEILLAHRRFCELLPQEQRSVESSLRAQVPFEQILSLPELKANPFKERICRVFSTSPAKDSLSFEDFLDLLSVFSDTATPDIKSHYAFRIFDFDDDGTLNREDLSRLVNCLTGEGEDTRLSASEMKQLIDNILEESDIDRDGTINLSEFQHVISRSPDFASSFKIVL

SMILES | activity change, negative = inhibition | Potency
OCc1ccccc1O | -2.09% | –
CN(C)CCOc1ccccc1Cc1ccccc1 | 1.6% | –
C[C@H](O)C(=O)Nc1c(I)c(C(=O)NC(CO)CO)c(I)c(C(=O)NC(CO)CO)c1I | 3.82% | –
COc1cc(OC)cc(OC)c1 | 5.4% | –
CN(C)C(=S)SC(=S)N(C)C | -1.21% | –
CCCCOc1cc(C(=O)NCCN(CC)CC)c2ccccc2n1 | -11.5% | –
COc1cccc(OC)c1C(=O)N[C@@H]1C(=O)N2[C@@H]1SC(C)(C)[C@@H]2C(=O)O | – | inactive
O=C1[C@H]2CCCC[C@H]2C(=O)N1CCCCN1CCN(c2nsc3ccccc23)CC1 | -0.0779% | –
COc1cc(C(=S)N2CCOCC2)cc(OC)c1OC | -2.15% | –
O=C(N/N=C/c1ccccc1O)c1ccncc1 | -15.1% | –
CCN(CC)C(=O)N1CCN(C)CC1 | -0.469% | –
CCN(CCCc1ccccc1)CCCc1ccccc1 | 1.93% | –
COc1cc(N)c(Cl)cc1C(=O)NC1CCN(CCCOc2ccc(F)cc2)CC1OC (stereo not given) | -0.0134% | –
COc1cc(/C=C/C(=O)O[C@H]2CC[C@]34C[C@]35CC[C@]3(C)[C@@H]([C@H](C)CCC=C(C)C)CC[C@@]3(C)[C@@H]5CC[C@H]4C2(C)C)ccc1O | 4.85% | –
CCN(CC)C(=O)/C(C#N)=C/c1cc(O)c(O)c([N+](=O)[O-])c1 | -14.8% | –
Cc1c2oc3c(C)ccc(C(=O)N[C@@H]4C(=O)N[C@H](C(C)C)C(=O)N5CCC[C@H]5C(=O)N(C)CC(=O)N(C)[C@@H](C(C)C)C(=O)O[C@@H]4C)c3nc-2c(C(=O)N[C@@H]2C(=O)N[C@H](C(C)C)C(=O)N3CCC[C@H]3C(=O)N(C)CC(=O)N(C)[C@@H](C(C)C)C(=O)O[C@@H]2C)c(N)c1=O (I: T[dV]P[Sar][NMeV] / II: T[dV]P[Sar][NMeV]; ester I:1-I:C, II:1-II:C; linker I:N-II:N via Actinocin(9to1)) | 0.608% | –
O=C(COc1ccc(Cl)cc1)N1CCN(Cc2ccc3c(c2)OCO3)CC1 | 3.99% | –
NC(=O)C(=O)N/N=C/c1ccc([N+](=O)[O-])o1 | 6.07% | –

SMILES | activity change, negative = inhibition | Potency
NCCc1ccn[nH]1 | -2.01% | –
CCCCOc1ccc(OCCCN2CCOCC2)cc1 | 7.08% | –
CN1CCC(=C2c3ccccc3Sc3ccccc32)CC1 | 2.72% | –
C=C1C(=C/C=C2\CCC[C@]3(C)[C@@H]([C@H](C)/C=C/[C@@H](O)C4CC4)CC[C@@H]23)C[C@@H](O)C[C@@H]1O | 1.12% | –
CCCCS(=O)(=O)N[C@@H](Cc1ccc(OCCCCC2CCNCC2)cc1)C(=O)O | – | inactive
CNCC[C@@H](Oc1ccccc1C)c1ccccc1 | -0.978% | –
COC(=O)CCc1ccc(OCC(O)CNC(C)C)cc1 (stereo not given) | – | inactive
CC(=O)[C@H]1CC[C@H]2[C@@H]3C[C@H](C)C4=CC(=O)CC[C@]4(C)[C@H]3[C@@H](O)C[C@]12C | -4.27% | –
CC[N+](CC)(CCNC(=O)C(=O)NCC[N+](CC)(CC)Cc1ccccc1Cl)Cc1ccccc1Cl | -4.21% | –
CCOC(=O)c1cccc(N)c1 | -13.8% | –
OC[C@H]1O[C@H](O[C@]2(CCl)O[C@H](CCl)[C@@H](O)[C@@H]2O)[C@H](O)[C@@H](O)[C@H]1Cl | – | inactive
NC[C@H]1O[C@H](O[C@H]2[C@H](O)[C@@H](O[C@H]3O[C@H](CO)[C@@H](O)[C@H](N)[C@H]3O)[C@H](N)C[C@@H]2N)[C@H](N)[C@@H](O)[C@@H]1O | 2.2% [at 57.7 µM] | –
CC1(C)O[C@@H]2C[C@H]3[C@@H]4CCC5=CC(=O)CC[C@]5(C)[C@@]4(F)[C@@H](O)C[C@]3(C)[C@]2(C(=O)CCl)O1 | 0.875% | –
CNC(=O)CN(CCN(CCN(CC(=O)[O-])CC(=O)NC)CC(=O)[O-])CC(=O)[O-].O.[Gd+3] | 1.52% | –
C#C[C@]1(O)CC[C@H]2[C@@H]3CCc4cc(OC5CCCC5)ccc4[C@H]3CC[C@@]21C | 2.48% | –
CCN(CC)CCNC(=O)COc1ccc(Cl)cc1 | 3.13% | –
Cc1cccn2c(=O)c(-c3nnn[nH]3)cnc12 | -8.73% [at 57.7 µM] | –

Tested on: not listed separately
Test: Primary qHTS for small molecule stabilizers of the endoplasmic reticulum resident proteome: Secreted ER Calcium Modulated Protein (SERCaMP) assay (AID 1508630)
Settings: SH-SY5Y GLuc-SERCaMP (Gaussia luciferase released on ER calcium loss) secretion, thapsigargin, luminescence; series mostly up to 38.4 µM; activity change, negative = inhibition: at the top concentration
Summary of the method: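 The SH-SY5Y reporter protocol was run at 3 concentrations up to 38.3 uM (primary) or 11 concentrations (follow-up): 16 h compound, 100 nM thapsigargin for 4 h, then extracellular luciferase luminescence.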

SMILES | activity change, negative = inhibition | Potency
COc1cccc(OC)c1C(=O)N[C@@H]1C(=O)N2[C@@H]1SC(C)(C)[C@@H]2C(=O)O | -23.3% | –
COc1cc(C(=S)N2CCOCC2)cc(OC)c1OC | -9.79% | –
CCN(CC)C(=O)N1CCN(C)CC1 | -26.6% | –
Cc1c2oc3c(C)ccc(C(=O)N[C@@H]4C(=O)N[C@H](C(C)C)C(=O)N5CCC[C@H]5C(=O)N(C)CC(=O)N(C)[C@@H](C(C)C)C(=O)O[C@@H]4C)c3nc-2c(C(=O)N[C@@H]2C(=O)N[C@H](C(C)C)C(=O)N3CCC[C@H]3C(=O)N(C)CC(=O)N(C)[C@@H](C(C)C)C(=O)O[C@@H]2C)c(N)c1=O (I: T[dV]P[Sar][NMeV] / II: T[dV]P[Sar][NMeV]; ester I:1-I:C, II:1-II:C; linker I:N-II:N via Actinocin(9to1)) | 293% | –
O=C(COc1ccc(Cl)cc1)N1CCN(Cc2ccc3c(c2)OCO3)CC1 | -27% | –
NC(=O)C(=O)N/N=C/c1ccc([N+](=O)[O-])o1 | -13.6% | –
NCCc1ccn[nH]1 | -15.6% | –
CCCCOc1ccc(OCCCN2CCOCC2)cc1 | -4.08% | –
C=C1C(=C/C=C2\CCC[C@]3(C)[C@@H]([C@H](C)/C=C/[C@@H](O)C4CC4)CC[C@@H]23)C[C@@H](O)C[C@@H]1O | -2.92% | –
COC(=O)CCc1ccc(OCC(O)CNC(C)C)cc1 (stereo not given) | 39.7% | –
CC(=O)[C@H]1CC[C@H]2[C@@H]3C[C@H](C)C4=CC(=O)CC[C@]4(C)[C@H]3[C@@H](O)C[C@]12C | -1.78% | –
CC[N+](CC)(CCNC(=O)C(=O)NCC[N+](CC)(CC)Cc1ccccc1Cl)Cc1ccccc1Cl | – | inactive
Cc1ccnc(NS(=O)(=O)c2ccc(N)cc2)n1 | -10.5% | –
C#C[C@]1(O)CC[C@H]2[C@@H]3CCc4cc(OC5CCCC5)ccc4[C@H]3CC[C@@]21C | -19.9% | –
CCN(CC)CCNC(=O)COc1ccc(Cl)cc1 | -3.31% | –
